Assay results from PubChem BioAssay.
The source made the active and inactive calls. Unless noted, no rule for the calls is given here.

Experiments:
[1] = HepG2 liver cancer cell viability effects, profiling panel, resazurin fluorescence, 24 h, PK04 Diversity Set (AID 1172); conditions: higher = more signal; also: test concentration not given here
[2] = basal S. cerevisiae growth modulation, no modifier, primary screen, OD600, strain BY4716, 24 h, basal condition (AID 1173); conditions: OD600, 24 h, higher = more signal, called active from +8 up or from −8 down
[3] = MM1S myeloma cell viability, profiling panel, resazurin fluorescence, basal, 24 h, PK04 Diversity Set (AID 1174); conditions: higher = more signal, called active from +8 up or from −8 down;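 also: MM1S multiple myeloma cell line; test concentration not given here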
[4] = biological target: Dihydroorotate dehydrogenase (quinone), mitochondrial (Plasmodium falciparum (isolate 3D7)) (UniProt Q08210); test: PfDHODH enzyme inhibitors, primary screen, biochemical, C-terminal His tag, absorbance 600 nm (AID 1175); conditions: DCIP absorbance 600 nm, higher = more signal, called active from +8 up or from −8 down;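 also: recombinant parasite enzyme with a five histidine tag at its C terminus; test concentration not given here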
[5] = P. aeruginosa biofilm formation inhibitors, primary screen, strain PAO1, LB-PBS medium, absorbance 600 nm (AID 1176); also: test concentration not given here; conditions: P. aeruginosa PAO1 growth/biofilm, A600, 12 h; higher = more signal
[6] = S. cerevisiae RM11-1a growth modifiers, primary screen, strain RM11-1a, OD600, basal, 24 h (AID 1177); conditions: OD600, 24 h, higher = more signal, called active from +8 up or from −8 down;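 also: cultures grown under basal conditions with no added stressor; test concentration not given here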
[7] = E. coli acrAB mutant growth effects, primary screen, E. coli filamentation inducers, strain DRC39, OD650, 24 h (AID 1178); conditions: higher = more signal, called active from +8 up or from −8 down;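 also: growth measured as culture turbidity by optical density at 650 nm; test concentration not given here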
[8] = E. coli acrAB mutant growth effects, primary screen, E. coli filamentation inducers, strain DRC39, OD650, 48 h (AID 1179);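 also: screen aims at cell division blockers that make cells filament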; conditions: E. coli DRC39 delta-acrAB growth, higher = more signal, called active from +8 up or from −8 down
[9] = RPMI8226 myeloma cell viability, profiling panel, resazurin fluorescence, basal, 24 h, PK04 Diversity Set (AID 1180); conditions: higher = more signal;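 also: RPMI8826 multiple myeloma cell line at 5000 cells per well; test concentration not given here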
[10] = biological target: E3 ubiquitin-protein ligase XIAP (Homo sapiens) (UniProt P98170); test: XIAP binders, primary screen, biophysical, small-molecule microarray, fluorescence 635 nm (AID 1181); conditions: small-molecule microarray binding, higher = more signal;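 also: score merges 667 nm emission and signal to noise over triplicate slides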
Sequence of E3 ubiquitin-protein ligase XIAP (Homo sapiens) (P98170 whole entry, looked up): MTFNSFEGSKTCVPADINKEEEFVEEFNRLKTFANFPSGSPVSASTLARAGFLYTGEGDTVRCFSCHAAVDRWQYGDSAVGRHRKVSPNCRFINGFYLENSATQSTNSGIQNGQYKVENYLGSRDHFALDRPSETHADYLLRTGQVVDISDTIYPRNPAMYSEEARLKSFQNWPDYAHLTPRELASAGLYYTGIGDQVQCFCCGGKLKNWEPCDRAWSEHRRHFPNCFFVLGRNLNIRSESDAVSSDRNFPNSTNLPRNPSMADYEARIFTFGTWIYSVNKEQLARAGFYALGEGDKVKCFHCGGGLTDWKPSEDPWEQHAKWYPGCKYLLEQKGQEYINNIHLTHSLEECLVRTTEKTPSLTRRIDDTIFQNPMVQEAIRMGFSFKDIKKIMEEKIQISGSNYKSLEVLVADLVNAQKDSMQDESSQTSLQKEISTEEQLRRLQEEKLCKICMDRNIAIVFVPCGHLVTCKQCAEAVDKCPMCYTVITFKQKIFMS

Sequence of Dihydroorotate dehydrogenase (quinone), mitochondrial (Plasmodium falciparum (isolate 3D7)) (Q08210 whole entry, looked up): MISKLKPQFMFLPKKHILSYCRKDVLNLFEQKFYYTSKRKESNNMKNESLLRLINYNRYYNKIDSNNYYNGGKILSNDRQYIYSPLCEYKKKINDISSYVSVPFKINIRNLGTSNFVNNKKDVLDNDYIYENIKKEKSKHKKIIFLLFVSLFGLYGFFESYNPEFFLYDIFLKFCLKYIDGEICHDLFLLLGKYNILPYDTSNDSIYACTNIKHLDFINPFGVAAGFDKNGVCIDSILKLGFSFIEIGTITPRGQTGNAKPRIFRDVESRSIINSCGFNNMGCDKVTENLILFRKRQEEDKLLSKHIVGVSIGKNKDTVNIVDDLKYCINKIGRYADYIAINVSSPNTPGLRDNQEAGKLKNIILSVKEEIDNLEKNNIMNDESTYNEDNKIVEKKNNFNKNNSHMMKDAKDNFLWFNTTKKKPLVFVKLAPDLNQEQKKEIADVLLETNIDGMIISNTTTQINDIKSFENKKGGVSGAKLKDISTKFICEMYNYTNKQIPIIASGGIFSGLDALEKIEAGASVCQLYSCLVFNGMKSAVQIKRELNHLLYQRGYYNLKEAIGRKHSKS

Question: For `COc1ccc(COC(=O)NN=C2C[C@@H](O)[C@@H](O)[C@@H]3[C@@H]4C(=O)N(C5CCCCC5)C(=O)[C@@H]4CC[C@@H]23)cc1`, which z-score [1] is on record?
Answer: -0.578

Question: And the z-score [2]?
Answer: -1.29 (inactive)

Question: What about the z-score [3] of the same compound?
Answer: -0.489 (inactive)

Question: What about the composite z-score [4] of the same compound?
Answer: -1.39 (inactive)

Question: What about the z-score [5] of the same compound?
Answer: -0.118 (inactive)

Question: What about the z-score [6] of the same compound?
Answer: -0.286 (inactive)

Question: And the z-score [7]?
Answer: -0.697 (inactive)

Question: What about the z-score [8] of the same compound?
Answer: -0.437 (inactive)

Question: And the z-score [9]?
Answer: -0.481

Question: And the composite z-score [10]?
Answer: 0.0225

Question: Which results are given for `COC(=O)[C@H](C)NC(=O)CCC1CC(OC(=O)NCCc2ccc(F)cc2)CC2(CCCC(COC(=O)NCCc3ccccc3OC)O2)O1` (stereo not given in full)?
Answer: z-score [1]: 0.185; z-score [2]: 0.292 (inactive); z-score [3]: 0.173 (inactive); composite z-score [4]: 0.098 (inactive); z-score [5]: 0.119 (inactive); z-score [6]: 0.878 (inactive); z-score [7]: 0.636 (inactive); z-score [8]: -0.487 (inactive); z-score [9]: 0.833; composite z-score [10]: -0.0615

Question: With `O=C1CCCC=C1C(O)C1CCCCC1` (stereo not given) as the compound, how does the z-score [1] read?
Answer: -0.075

Question: And the z-score [2]?
Answer: -0.143 (inactive)

Question: And the z-score [3]?
Answer: -0.254 (inactive)

Question: What about the composite z-score [4] of the same compound?
Answer: -1.76 (inactive)

Question: And the z-score [5]?
Answer: -0.458 (inactive)

Question: And the z-score [6]?
Answer: -0.647 (inactive)

Question: What about the z-score [7] of the same compound?
Answer: 0.342 (inactive)

Question: What about the z-score [8] of the same compound?
Answer: 0.456 (inactive)

Question: What about the z-score [9] of the same compound?
Answer: 0.289

Question: What about the composite z-score [10] of the same compound?
Answer: -0.242

Question: Which z-score [1] does the source give for `C[C@H]1CC[C@@H](C(=O)O)N[C@@H]1c1ccc(C#Cc2ccccc2)cc1` here?
Answer: -0.214

Question: What about the z-score [2] of the same compound?
Answer: -19.1 (active)

Question: And the z-score [3]?
Answer: -0.477 (inactive)

Question: And the composite z-score [4]?
Answer: -1.36 (inactive)

Question: What about the z-score [5] of the same compound?
Answer: -0.446 (inactive)

Question: What about the z-score [6] of the same compound?
Answer: -18.9 (active)

Question: And the z-score [7]?
Answer: -0.0449 (inactive)

Question: And the z-score [8]?
Answer: -0.384 (inactive)

Question: And the z-score [9]?
Answer: 0.0569

Question: What about the composite z-score [10] of the same compound?
Answer: -0.0773

Question: For `COc1ccc(OC[C@@H](CO)OC)cc1`, which z-score [1] is on record?
Answer: -0.279

Question: And the z-score [2]?
Answer: 0.0175 (inactive)

Question: What about the z-score [3] of the same compound?
Answer: -0.143 (inactive)

Question: And the composite z-score [4]?
Answer: -0.591 (inactive)

Question: And the z-score [5]?
Answer: -0.364 (inactive)

Question: What about the z-score [6] of the same compound?
Answer: -0.334 (inactive)

Question: And the z-score [7]?
Answer: 0.293 (inactive)

Question: What about the z-score [8] of the same compound?
Answer: 0.178 (inactive)

Question: And the z-score [9]?
Answer: 0.421

Question: And the composite z-score [10]?
Answer: -0.0344

Question: For `O=C1C=C[C@@H](O)[C@@H]2[C@@H]3C(=O)N(c4cccc(Oc5ccccc5)c4)C(=O)[C@@H]3CC[C@@H]12`, which z-score [1] is on record?
Answer: -0.553

Question: And the z-score [2]?
Answer: -1.82 (inactive)

Question: And the z-score [3]?
Answer: -0.136 (inactive)

Question: And the composite z-score [4]?
Answer: -2.96 (inactive)

Question: And the z-score [5]?
Answer: 0.188 (inactive)

Question: And the z-score [6]?
Answer: -0.518 (inactive)

Question: And the z-score [7]?
Answer: 0.318 (inactive)

Question: What about the z-score [8] of the same compound?
Answer: -1.71 (inactive)

Question: And the z-score [9]?
Answer: 0.088

Question: What about the composite z-score [10] of the same compound?
Answer: 0.242

Question: Which z-score [1] does the source give for `C[C@@H]1CC[C@H]2C(=O)O[C@@H](COc3ccc(C(C)(C)C)cc3)CN2[C@H]1c1ccc(Br)cc1` here?
Answer: 0.7

Question: What about the z-score [2] of the same compound?
Answer: -0.481 (inactive)

Question: And the z-score [3]?
Answer: 0.385 (inactive)

Question: What about the composite z-score [4] of the same compound?
Answer: 0.444 (inactive)

Question: What about the z-score [5] of the same compound?
Answer: 0.11 (inactive)

Question: And the z-score [6]?
Answer: -0.0191 (inactive)

Question: And the z-score [7]?
Answer: -0.578 (inactive)

Question: What about the z-score [8] of the same compound?
Answer: -0.423 (inactive)

Question: And the z-score [9]?
Answer: 0.749

Question: What about the composite z-score [10] of the same compound?
Answer: -0.327

Question: Which z-score [1] does the source give for `CCOC(=O)CCN1C(=O)[C@H]2[C@H]3[C@H](O)[C@H](O)CC(=NOCC=C(C)CCC=C(C)C)[C@@H]3CC[C@H]2C1=O` here?
Answer: 0.046

Question: What about the z-score [2] of the same compound?
Answer: 0.448 (inactive)

Question: And the z-score [3]?
Answer: -0.836 (inactive)

Question: What about the composite z-score [4] of the same compound?
Answer: 0.69 (inactive)

Question: And the z-score [5]?
Answer: 0.176 (inactive)

Question: What about the z-score [6] of the same compound?
Answer: -0.839 (inactive)

Question: And the z-score [7]?
Answer: -1.15 (inactive)

Question: What about the z-score [8] of the same compound?
Answer: -0.209 (inactive)

Question: And the z-score [9]?
Answer: -0.871

Question: What about the composite z-score [10] of the same compound?
Answer: 0.175

Question: With `COc1cccc([C@H]2Oc3ccc(OC)cc3C(=NOCC[C@@H]3C=C[C@H](OC(C)=O)[C@@H](COC(C)=O)O3)[C@@H]2O)c1` as the compound, how does the z-score [1] read?
Answer: -0.76

Question: And the z-score [2]?
Answer: 0.813 (inactive)

Question: What about the z-score [3] of the same compound?
Answer: -0.698 (inactive)

Question: What about the composite z-score [4] of the same compound?
Answer: 0.472 (inactive)

Question: What about the z-score [5] of the same compound?
Answer: 0.0767 (inactive)

Question: What about the z-score [6] of the same compound?
Answer: 0.614 (inactive)

Question: What about the z-score [7] of the same compound?
Answer: 0.688 (inactive)

Question: What about the z-score [8] of the same compound?
Answer: -0.53 (inactive)

Question: And the z-score [9]?
Answer: -0.583

Question: What about the composite z-score [10] of the same compound?
Answer: 0.0123

Question: With `CCN1C(=O)[C@H]2[C@H]3[C@H](O)[C@H](O)CC(=NOCC=C(C)CCC=C(C)C)[C@@H]3CC[C@H]2C1=O` as the compound, how does the z-score [1] read?
Answer: -0.623

Question: And the z-score [2]?
Answer: -6.59 (inactive)

Question: What about the z-score [3] of the same compound?
Answer: -0.719 (inactive)

Question: And the composite z-score [4]?
Answer: -1.16 (inactive)

Question: And the z-score [5]?
Answer: -0.446 (inactive)

Question: And the z-score [6]?
Answer: -0.29 (inactive)

Question: And the z-score [7]?
Answer: 0.42 (inactive)

Question: What about the z-score [8] of the same compound?
Answer: -0.731 (inactive)

Question: And the z-score [9]?
Answer: -0.517

Question: And the composite z-score [10]?
Answer: 0.155

Question: For `COC(=O)CC=C[C@@H](C)[C@@H](C=NOC[C@@H](C)[C@H](OCc1ccccc1)C(C)C)NS(=O)(=O)c1ccc(C)cc1`, which z-score [1] is on record?
Answer: -1

Question: What about the z-score [2] of the same compound?
Answer: -0.0668 (inactive)

Question: What about the z-score [3] of the same compound?
Answer: -0.562 (inactive)

Question: What about the composite z-score [4] of the same compound?
Answer: 1.07 (inactive)

Question: And the z-score [5]?
Answer: -0.291 (inactive)

Question: And the z-score [6]?
Answer: 0.391 (inactive)

Question: And the z-score [7]?
Answer: -0.247 (inactive)

Question: What about the z-score [8] of the same compound?
Answer: -1.18 (inactive)

Question: What about the z-score [9] of the same compound?
Answer: 0.0833

Question: What about the composite z-score [10] of the same compound?
Answer: -0.0844

Question: Which z-score [1] does the source give for `CC(C)=CCCC(C)=CCON=C1[C@H]2CCn3c(=O)n(-c4ccccc4)c(=O)n3[C@H]2[C@H](O)[C@@H]2O[C@H]12` here?
Answer: -0.792

Question: And the z-score [2]?
Answer: -3.89 (inactive)

Question: What about the z-score [3] of the same compound?
Answer: -2.7 (inactive)

Question: What about the composite z-score [4] of the same compound?
Answer: -0.197 (inactive)

Question: What about the z-score [5] of the same compound?
Answer: 0.717 (inactive)

Question: What about the z-score [6] of the same compound?
Answer: -0.0881 (inactive)

Question: What about the z-score [7] of the same compound?
Answer: -0.611 (inactive)

Question: What about the z-score [8] of the same compound?
Answer: 0.092 (inactive)

Question: And the z-score [9]?
Answer: -2.03

Question: And the composite z-score [10]?
Answer: 0.293

Question: With `C=CCOCC1CN2[C@@H](CC[C@@H](C)[C@@H]2c2ccc(Br)cc2)C(=O)O1` (stereo not given in full) as the compound, how does the z-score [1] read?
Answer: 0.685

Question: What about the z-score [2] of the same compound?
Answer: -0.139 (inactive)

Question: And the z-score [3]?
Answer: 0.824 (inactive)

Question: And the composite z-score [4]?
Answer: -0.959 (inactive)

Question: And the z-score [5]?
Answer: 0.013 (inactive)

Question: And the z-score [6]?
Answer: 1.14 (inactive)

Question: And the z-score [7]?
Answer: 0.622 (inactive)

Question: What about the z-score [8] of the same compound?
Answer: -0.0542 (inactive)

Question: What about the z-score [9] of the same compound?
Answer: 1.49

Question: And the composite z-score [10]?
Answer: -0.184
